Screening data as filed in PubChem.
In the library only some 9% were active in any assay of this set; here they are far more common.
HPGD block – inhibitors of human 15-hydroxyprostaglandin dehydrogenase (HPGD); Potency, µM, inactives show top-dose activity change, negative = inhibition, usual class: inhibitors; 150,000 tested, 4.3% active; AID 894; purified HPGD, NADH fluorescence kinetic, PGE2 substrate; note: potency is the fitted concentration of half-maximal effect
Target sequence (P15428 whole entry, looked up): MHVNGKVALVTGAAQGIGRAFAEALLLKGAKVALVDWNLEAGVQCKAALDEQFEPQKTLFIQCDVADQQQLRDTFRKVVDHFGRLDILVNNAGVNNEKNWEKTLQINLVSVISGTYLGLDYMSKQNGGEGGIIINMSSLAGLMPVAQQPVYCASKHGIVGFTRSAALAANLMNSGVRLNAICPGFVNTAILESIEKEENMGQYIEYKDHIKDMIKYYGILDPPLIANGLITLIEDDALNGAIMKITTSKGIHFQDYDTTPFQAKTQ
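20 nM HPGD preincubated 15 min at room temperature with compound in 50 mM Tris-HCl pH 8, 0.01% Tween 20. Started with 1 mM NAD+ and 30 uM prostaglandin E2; NADH fluorescence (360/450 nm) read 5 times over 30-s intervals, last minus first.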
IMPase cell inh – cell-permeable inhibitors of inositol monophosphatase (IMPase); AID 901; CHO-M1 cells, IP1 accumulation, HTRF TR-FRET ratio; P97697; 120,000 tested, under 10 active; inhibition (IP1 accumulation), % at 46.1 µM; active = well fitted curve in the direction sought with a large enough effect in the signal ratio, not every such curve was filed as active; inconclusive = small, poorly fitted or top-dose-only effect, or a change in a side signal; inactive = no such curve, though single readings can be large or run the other way; the % refers to the signal ratio;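 note: cells stimulated with carbachol in lithium chloride buffer; plate controls were DMSO basal wells for no effect and reference inhibitor wells for full effect; higher means more IMPase inhibition seen as more IP1 and lower FRET ratio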
Target sequence (P97697 whole entry, looked up): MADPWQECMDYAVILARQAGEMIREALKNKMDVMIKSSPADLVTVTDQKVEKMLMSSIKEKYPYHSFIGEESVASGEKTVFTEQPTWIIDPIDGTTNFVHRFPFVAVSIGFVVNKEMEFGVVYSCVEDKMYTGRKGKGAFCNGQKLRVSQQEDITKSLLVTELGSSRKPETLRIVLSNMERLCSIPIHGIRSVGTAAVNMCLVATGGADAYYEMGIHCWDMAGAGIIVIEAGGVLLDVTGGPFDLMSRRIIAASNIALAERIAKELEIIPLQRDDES
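Carbachol-driven Gq signalling in CHO-M1 cells (2000/well) generates IP1. Compounds that block IMPase raise IP1 and so reduce the FRET signal from Eu-anti-IP1 and d2-IP1 after a 10 min room-temperature lysis.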
ALDH1A1 inh – inhibitors of human aldehyde dehydrogenase 1A1; P00352; Purified ALDH1A1, NADH fluorescence, propionaldehyde substrate; Potency, µM (top dose mostly 75.3 µM), inactives show top-dose activity, negative = inhibition, usual class: inhibitors; 220,000 tested, 7.3% active; AID 1030;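 note: potency is the fitted concentration of half-maximal effect; plate controls were no enzyme wells and a reference inhibitor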
The depositor's hits bear a star; ? = inconclusive; · = no result shown; [ ] = dose if it differs, or a comment. Unless noted, calls come from the whole dose curve; as a rule, active = well fitted inhibition curve with a large enough effect (not every such curve was filed as active); inconclusive = small, poorly fitted or top-dose-only effect, or another doubt; inactive = no such curve, though single readings can be large or run the other way. Unless noted, % is set by controls: 0 for no effect and ±100 for the full control effect.

SMILES	HPGD block	IMPase cell inh	ALDH1A1 inh
Cc1cc(=O)n(CC(=O)O)c2ccccc12	·	·	-6%
CCn1c(C(=O)N2CCCC(C(=O)NCCc3ccc(C)cc3)C2)cc2sccc21 (stereo unspecified)	-5%	-1	32µM*
Cc1ccc(NC(=O)CCC(=O)NNC(=O)c2ccccc2Cl)c(C)c1	·	·	5%
Cc1noc(C)c1C(=O)N1CCC(CO)(Cc2ccccc2)CC1	·	·	4µM*
O=C(O)CCC(=O)Nc1ccc(S(=O)(=O)Nc2nccs2)cc1	-9%	-4[20.6 µM]	-10%
COc1ccc(N2CCC(CNC(=O)Nc3ccccc3)C2)cc1 (stereo unspecified)	?	0	5µM*
CCCCOc1ccc(Cn2c(=O)sc3ccccc32)cc1OC	·	0	·
FC(F)(F)c1cccc(NC(=S)Nc2ccc(Cl)cc2Cl)c1	-7%	4	?
CC(C)c1ccc(NC(=O)C(c2ccccc2)N2CCN(C(=O)c3ccco3)CC2)cc1 (stereo unspecified)	-17%	11	13µM*
COc1ccc(C(=O)N2c3ccccc3CC2C)cc1OC (stereo unspecified)	-2%	21	5%
COc1ccc(CN2CCN(C(=O)c3ccco3)CC2)cc1OCc1ccccc1	-4%	?	-14%
COc1ncc2nc(C)c(=O)n(C[C@H]3CCCO3)c2n1	-9%	·	2%
Cc1ccc(C(=O)N/C(=C\c2cccs2)C(=O)NCCCn2ccnc2)cc1C	-7%	-11	-1%
Cc1ccc(S(=O)(=O)NN2C(=O)/C(=C/c3cccn3C)SC2=S)cc1	-26%	-2	-4%
O=c1cc(-c2c(F)c(F)c(F)c(F)c2F)oc2ccccc12	-21%	0	16µM*
COc1ccc(-n2c(=O)cc(N3CCN(c4ccccc4F)CC3)[nH]c2=O)cc1	2%	-2	4µM*
Cc1ccccc1C(=O)Nc1sc2c(c1C(=O)O)CCC2	·	·	9%
CC(C(=O)N1CCOCC1)N1C(=O)C2C3CC(C(Br)C3Br)C2C1=O (stereo unspecified)	4%	·	0%
CCN(CC)S(=O)(=O)c1ccc(-c2nnc(SCC(=O)c3ccc(OC)cc3)o2)cc1	-7%	5	0.35µM*
COc1ccccc1NC(=O)c1sc2nc(N3CCOCC3)c3c(c2c1N)CC(C)(C)OC3	·	9	·
N#CCCN1CCn2c1nc1ccccc12	1%	4	12%
CN1CCN(C(=O)c2cc(S(=O)(=O)Nc3ccccc3F)c(Cl)cc2Cl)CC1	·	·	8%
O=C(Oc1cccc(NC(=O)c2ccco2)c1)c1cccc(S(=O)(=O)N2CCCCC2)c1	-23%	5	-5%
O=C(c1ccc(S(=O)(=O)Cc2ccccc2F)c([N+](=O)[O-])c1)N1CCCCCC1	·	·	-15%
C/C(=N/OCC(=O)NCCCCCCNC(=O)CO/N=C(/C)c1cccs1)c1cccs1	-15%	·	49%
SMILES	HPGD block	IMPase cell inh	ALDH1A1 inh
COc1ccc(C(=O)NC(C(=O)NCCc2ccc3c(c2)OCCO3)C(C)C)cc1 (stereo unspecified)	·	·	-10%
Cc1ccc(N(CCCCN2C(=O)c3ccccc3C2=O)C(=O)c2cccc([N+](=O)[O-])c2)cc1	-8%	6	?
O=S(=O)(Nc1ccc2c(c1)OCCO2)c1cccs1	14µM*	4	-4%
O=C(c1cnn(C(=O)c2cccc(S(=O)(=O)N3CCOCC3)c2)c1)c1ccccc1O	·	·	3.5µM*
O=C(O)CCCNC(=O)c1cccc(C(=O)NCCCC(=O)O)n1	-6%	·	0%
COc1ccccc1-c1ccc2ncnc(NC3CC3)c2c1	·	·	-4%
O=C(Nc1ccccc1)N1CC[C@@]2(CCCN(C(=O)c3ccncc3)C2)C1	-4%	·	1%
CNC(=S)N/N=C/c1cc(Br)cc(Br)c1O	?	-13	2%
Cc1ccc(NC2CCCCC2NS(=O)(=O)c2ccc(Cl)cc2)cc1 (stereo unspecified)	-2%	·	2%
CN(C(=O)CSc1nc2ccccc2n1CCc1ccccc1)C1CCS(=O)(=O)C1 (stereo unspecified)	-14%	7	22µM*
Cc1ccc(C(=O)N2CCCC(C(=O)c3cc(F)ccc3F)C2)s1 (stereo unspecified)	·	·	-6%
C=C1CSc2nc(=O)c3c4c(sc3n21)CCC4	14µM*	12	6%
CN=C(NC1CCCCC1)c1ccc(Cl)cc1	-5%	·	-3%
CCNc1ccc(C(=O)OCC)cc1NC(=O)c1cccc(S(=O)(=O)N2CCOCC2)c1	-10%	-12	-24%
CC1(C(=O)OCc2cc(=O)n3cc(Br)ccc3n2)CC1(Cl)Cl (stereo unspecified)	·	·	20µM*
COc1ccc(C(=O)NC(=S)Nc2ccc3c(c2)Cc2ccccc2-3)cc1	-18%	-2	10µM*
CCOc1ccc(CN(CCc2ccc3c(c2)OCO3)Cc2cc(OC)cc(OC)c2)cc1	·	7	·
Cc1cc(-c2nc(C)c(C(=O)NNS(=O)(=O)c3cccc(C(F)(F)F)c3)s2)no1	·	·	-13%
CCCC(=O)N(c1ccc2oc3c(c2c1)CCCC3)S(=O)(=O)c1ccc(CC)cc1	·	3	·
CNC(=O)N(C1=NCCCCC1)c1ccc(Br)cc1	-16%	5	-2%
CCN(CC)S(=O)(=O)c1ccc(NC(=O)c2ccc(NS(C)(=O)=O)cc2)cc1	-19%	-9	?
O=[N+]([O-])c1ccc(NC(=S)NCCc2ccccc2)cc1	-10%	·	?
CCN1CCC(=NNC(=O)c2ccco2)CC1	-14%	-2	?
O=C(CCSCc1ccc(Cl)cc1)NCCC1=CCCCC1	-30%	8	3%
Cc1ccc(CCN2CC(C(=O)NCc3ccco3)CC2=O)cc1 (stereo unspecified)	-12%	2	28µM*
SMILES	HPGD block	IMPase cell inh	ALDH1A1 inh
CCCSc1nnc2c(n1)OC(CC)N(C(C)=O)c1ccccc1-2 (stereo unspecified)	·	-3	·
CCOc1cc(/C=N/NC(N)=S)cc(Br)c1OCc1ccccc1C	-22%	16	1.3µM*
COc1ccccc1N1CCN(CC(=O)Nc2ccc(Cl)c(C(F)(F)F)c2)CC1	-24%	-10	?
CCc1ccc(NC(=O)c2cnn(-c3ccccc3)c2C)cc1	2.5µM*	·	9%
CCOc1ccc(NC(=S)/C(=C(\[O-])c2ccc(C)c([N+](=O)[O-])c2)[n+]2ccccc2)cc1	?	6	11µM*
Cc1cc(O)c(Oc2cc(C)cc(O)c2O)c(O)c1	·	·	8.9µM*
NNC(=O)C(=O)Nc1ccc(O)cc1	·	·	-1%
CCc1nc2nc(C)c(NS(=O)(=O)c3ccc(C)cc3)c(=O)n2[nH]1	·	-5	·
N#Cc1ccccc1NC(=O)CSC1=Nc2ccccc2C2CC=NN12 (stereo unspecified)	·	·	-11%
O=C(c1cnc2n(c1=O)CCS2)N1CCCc2ccccc21	-11%	-8	-3%
Cc1ccc(C(NC(=O)N2CCOCC2)C(Cl)Cl)cc1F (stereo unspecified)	4%	3	20µM*
Fc1ccc2nc3n(c2c1F)CCCCCC3	-2%	2	9%
Fc1ccc(-c2nc3c(-c4ccc(Cl)cc4)cnn3cc2CCN2CCOCC2)cc1	·	·	12%
CC1=CCC2C(=O)N(c3ccccc3OC(=O)c3ccccc3F)C(=O)C2C1 (stereo unspecified)	-11%	·	9%
CCC(C)(C)n1nnnc1CN1CCN(C(c2ccccc2)c2ccccc2)CC1	-12%	?	25µM*
